Data as given in PubChem BioAssay (EPA / NIEHS).
The source made the active and inactive calls. Rule for the calls: active = hit-call score of the fitted dose curve at least 0.9, where 1 is the maximum; inactive = score below 0.9.

Key:
Settings in all cases: mRNA level, 48 h; actives raise or lower the signal
[1] = read-out: Fatty Acid-Binding Protein 1 (FABP1), FABP1 (gene 2168); assay: LTEA_HepaRG_FABP1: Life Technologies and Expression Analysis (LTEA) Assay for Fatty Acid-Binding Protein 1 (FABP1) using HepaRG (AID 2283494)
Method in brief: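 Differentiated human HepaRG cells were exposed in duplicate for 48 h in serum-free induction medium to 8-point half-log concentration series topping at 100 uM in 0.5% DMSO. FABP1 mRNA measured by TaqMan qRT-PCR, normalized to ACTB/GAPDH/POLR2A; bidirectional fit versus DMSO.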

[2] = read-out: Cytochrome P450 4A22 (Homo sapiens) (UniProt Q5TCH4); assay: LTEA_HepaRG_CYP4A22: Life Technologies and Expression Analysis (LTEA) Assay for Cytochrome P450 4A22 (CYP4A22) using HepaRG (AID 2283495)
Method in brief: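 Differentiated HepaRG cells in serum-free induction medium exposed 48 h in duplicate to eight half-log concentrations up to 100 uM in 0.5% DMSO. CYP4A22 mRNA quantified by TaqMan qRT-PCR, normalized to ACTB, GAPDH and POLR2A; bidirectional fit versus DMSO.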

[3] = read-out: Glutathione S-Transferase (GSTA2), GSTA2 (gene 2939); assay: LTEA_HepaRG_GSTA2: Life Technologies and Expression Analysis (LTEA) Assay for Glutathione S-Transferase (GSTA2) using HepaRG (AID 2283497)
Method in brief: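 Human HepaRG cells, plated 48 h, then exposed in serum-free induction medium for 48 h to eight half-log concentrations up to 100 uM in 0.5% DMSO, duplicate. GSTA2 mRNA by qRT-PCR, normalized to ACTB/GAPDH/POLR2A; bidirectional fit versus DMSO.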

[4] = read-out: Glutamate-cysteine ligase catalytic (GCLC), GCLC (gene 2729); assay: LTEA_HepaRG_GCLC: Life Technologies and Expression Analysis (LTEA) Assay for Glutamate-cysteine ligase catalytic (GCLC) using HepaRG (AID 2283498)
Method in brief: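 Differentiated human HepaRG cells, plated 48 h then switched to serum-free induction medium, were exposed in duplicate for 48 h to 8 half-log concentrations topping at 100 uM in 0.5% DMSO. GCLC mRNA was quantified by qRT-PCR against ACTB, GAPDH and POLR2A.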

[5] = read-out: growth arrest and DNA damage 45 (GADD45G), GADD45G (gene 10912); assay: LTEA_HepaRG_GADD45G: Life Technologies and Expression Analysis (LTEA) Assay for growth arrest and DNA damage 45 (GADD45G) using HepaRG (AID 2283499)
Method in brief: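 Differentiated human HepaRG cells, 48 h post-plating, exposed 48 h in serum-free induction medium to 8 half-log concentrations (top 100 uM, 0.5% DMSO) in duplicate. GADD45G mRNA measured by Fluidigm TaqMan qRT-PCR, normalized to ACTB, GAPDH, POLR2A; bidirectional fit versus DMSO.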

[6] = read-out: Glutamate-cysteine ligase regulatory (GCLM), GCLM (gene 2730); assay: LTEA_HepaRG_GCLM: Life Technologies and Expression Analysis (LTEA) Assay for Glutamate-cysteine ligase regulatory (GCLM) using HepaRG (AID 2283500)
Method in brief: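 Human liver HepaRG cultures receive test chemicals for 48 hours at up to 100 uM in 0.5% DMSO. GCLM expression is measured by qRT-PCR and analysed for increases or decreases against vehicle.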

[7] = read-out: Glutathione S-transferase M3 (GSTM3), GSTM3 (gene 2947); assay: LTEA_HepaRG_GSTM3: Life Technologies and Expression Analysis (LTEA) Assay for Glutathione S-transferase M3 (GSTM3) using HepaRG (AID 2283501)
Method in brief: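 Differentiated human HepaRG cells were exposed in duplicate for 48 h in serum-free induction medium, 8 points from 100 uM top in half-log steps, 0.5% DMSO. GSTM3 mRNA was measured by TaqMan qRT-PCR, normalized to ACTB, GAPDH and POLR2A; bidirectional fit versus DMSO.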

[8] = read-out: Heat shock 70 kDa protein 1 (HSPA1A), gene 3303; assay: LTEA_HepaRG_HSPA1A: Life Technologies and Expression Analysis (LTEA) Assay for Heat shock 70 kDa protein 1 (HSPA1A) using HepaRG (AID 2283502)
Method in brief: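 HSPA1A induction in human HepaRG liver cells is measured after 48 h of chemical treatment (100 uM maximum, 0.5% DMSO vehicle). Expression comes from qRT-PCR normalized to endogenous controls.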

[9] = read-out: Hypoxia-inducible factor 1-alpha (Homo sapiens) (UniProt Q16665); assay: LTEA_HepaRG_HIF1A: Life Technologies and Expression Analysis (LTEA) Assay for Hypoxia-inducible factor 1 (HIF1A) Trancription factor using HepaRG (AID 2283503)
Method in brief: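 HepaRG, 48 h exposure, 8-pt half-log series from 100 uM, 0.5% DMSO vehicle, duplicates. Readout: HIF1A transcript by qRT-PCR (Fluidigm array), housekeeping-normalised. Bidirectional curve fit vs DMSO baseline.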

[10] = read-out: 3-Hydroxy-3-Methylglutaryl-CoA Synthase 2 (HMGCS2), HMGCS2 (gene 3158); assay: LTEA_HepaRG_HMGCS2: Life Technologies and Expression Analysis (LTEA) Assay for 3-Hydroxy-3-Methylglutaryl-CoA Synthase 2 (HMGCS2) using HepaRG (AID 2283504)
Method in brief: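 Human HepaRG cells in serum-free induction medium were exposed in duplicate for 48 h to 8-point half-log series from 100 uM top in 0.5% DMSO. HMGCS2 mRNA measured by TaqMan qRT-PCR, normalised to ACTB, GAPDH, POLR2A; bidirectional fit versus DMSO.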

HGF (gene 3082) = assay: LTEA_HepaRG_HGF: Life Technologies and Expression Analysis (LTEA) Assay for Hepatocyte Growth Facto (HGF) using HepaRG (AID 2283505)
Method in brief: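 Differentiated HepaRG cells in serum-free induction medium exposed 48 h in duplicate, 8 half-log concentrations from 100 uM in 0.5% DMSO. HGF mRNA by qRT-PCR, normalised to ACTB, GAPDH, POLR2A; bidirectional fitting.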

[11] = read-out: Insulin Like Growth Factor 1 (IGF1), IGF1 (gene 3479); assay: LTEA_HepaRG_IGF1: Life Technologies and Expression Analysis (LTEA) Assay for Insulin Like Growth Factor 1 (IGF1) using HepaRG (AID 2283506)
Method in brief: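 Using human HepaRG liver cells, IGF1 transcript induction or suppression is measured 48 h after dosing across eight concentrations capped at 100 uM. Values derive from bidirectional concentration-response fitting with DMSO as baseline.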

[12] = read-out: Intercellular Adhesion Molecule 1 (ICAM1), ICAM1 (gene 3383); assay: LTEA_HepaRG_ICAM1: Life Technologies and Expression Analysis (LTEA) Assay for Intercellular Adhesion Molecule 1 (ICAM1) using HepaRG (AID 2283507)
Method in brief: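 Differentiated human HepaRG cells in serum-free induction medium exposed 48 h in duplicate to 8 half-log concentrations (top 100 uM, 0.5% DMSO). ICAM1 mRNA quantified by TaqMan qRT-PCR, normalized to ACTB, GAPDH and POLR2A; bidirectional fitting versus DMSO.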

[13] = read-out: Insulin-like growth factor-binding protein 1 (IGFBP1), IGFBP1 (gene 3484); assay: LTEA_HepaRG_IGFBP1: Life Technologies and Expression Analysis (LTEA) Assay for Insulin-like growth factor-binding protein 1 (IGFBP1) using HepaRG (AID 2283508)
Method in brief: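 HepaRG cells, plated 48 h then switched to serum-free induction medium, exposed in duplicate for 48 h to 8-point half-log series from 100 uM in 0.5% DMSO. mRNA measured by qRT-PCR, normalized to ACTB/GAPDH/POLR2A; bidirectional fit versus DMSO.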

[14] = read-out: Interleukin 6 (IL6), IL6 (gene 3569); assay: LTEA_HepaRG_IL6: Life Technologies and Expression Analysis (LTEA) Assay for Interleukin 6 (IL6) using HepaRG (AID 2283509)
Method in brief: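 Differentiated human HepaRG cells, plated 48 h then switched to serum-free induction medium, were exposed in duplicate for 48 h to eight half-log concentrations up to 100 uM in 0.5% DMSO. IL6 mRNA measured by qRT-PCR, normalized to ACTB/GAPDH/POLR2A.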

[15] = read-out: Interleukin 6 Receptor (IL6R), IL6R (gene 3570); assay: LTEA_HepaRG_IL6R: Life Technologies and Expression Analysis (LTEA) Assay for Interleukin 6 Receptor (IL6R) using HepaRG (AID 2283510);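 for AC50: TaqMan qRT-PCR signal normalized to ACTB GAPDH and POLR2A housekeeping genes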
Method in brief: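 Concentration-response in human liver HepaRG cells: eight concentrations from 100 uM downward by half-logs, 48 h exposure, 0.5% DMSO vehicle. IL6R mRNA change measured by qRT-PCR and fitted in both directions relative to vehicle.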

[16] = read-out: Potassium channel subfamily K member 1 (KCNK1), KCNK1 (gene 3775); assay: LTEA_HepaRG_KCNK1: Life Technologies and Expression Analysis (LTEA) Assay for Potassium channel subfamily K member 1 (KCNK1) using HepaRG (AID 2283511)
Method in brief: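 Differentiated human HepaRG cells in serum-free induction medium were exposed in duplicate for 48 h to 8 half-log concentrations up to 100 uM in 0.5% DMSO. KCNK1 mRNA was measured by TaqMan qRT-PCR, normalized to ACTB, GAPDH and POLR2A, and fitted bidirectionally versus DMSO.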

[17] = read-out: Keratin 19 (KRT19), KRT19 (gene 3880); assay: LTEA_HepaRG_KRT19: Life Technologies and Expression Analysis (LTEA) Assay for Keratin 19 (KRT19) using HepaRG (AID 2283512)
Method in brief: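 Differentiated HepaRG cells in serum-free induction medium, exposed 48 h in duplicate to 8 half-log concentrations up to 100 uM in 0.5% DMSO. KRT19 mRNA by qRT-PCR, normalized to ACTB, GAPDH, POLR2A; bidirectional fit vs DMSO.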

Measured: AC50

Sequence of Hypoxia-inducible factor 1-alpha (Homo sapiens) (Q16665 whole entry, looked up): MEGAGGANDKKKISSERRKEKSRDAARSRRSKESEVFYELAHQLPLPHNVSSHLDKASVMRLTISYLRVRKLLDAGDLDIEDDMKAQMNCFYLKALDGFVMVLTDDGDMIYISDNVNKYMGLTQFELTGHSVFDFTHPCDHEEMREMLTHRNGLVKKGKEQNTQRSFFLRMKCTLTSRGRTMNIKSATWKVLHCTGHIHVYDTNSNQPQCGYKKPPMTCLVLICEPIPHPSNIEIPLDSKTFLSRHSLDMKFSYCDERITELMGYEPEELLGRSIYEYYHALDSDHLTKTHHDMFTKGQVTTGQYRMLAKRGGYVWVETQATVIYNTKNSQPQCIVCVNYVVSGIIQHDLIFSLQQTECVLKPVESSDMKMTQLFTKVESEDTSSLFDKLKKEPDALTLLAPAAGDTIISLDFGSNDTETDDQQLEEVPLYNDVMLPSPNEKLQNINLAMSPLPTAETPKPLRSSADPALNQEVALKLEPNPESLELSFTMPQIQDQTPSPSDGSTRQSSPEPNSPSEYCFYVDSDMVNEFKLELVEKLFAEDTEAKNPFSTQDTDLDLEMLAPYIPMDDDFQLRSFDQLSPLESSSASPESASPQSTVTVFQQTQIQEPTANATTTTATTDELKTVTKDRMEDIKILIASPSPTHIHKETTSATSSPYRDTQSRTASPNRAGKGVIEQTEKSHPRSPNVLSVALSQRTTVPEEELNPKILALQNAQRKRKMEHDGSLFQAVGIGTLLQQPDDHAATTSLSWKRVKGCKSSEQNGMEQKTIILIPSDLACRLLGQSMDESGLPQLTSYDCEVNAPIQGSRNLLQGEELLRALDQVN

Cc1c(C)c2c(c(C)c1O)CCC(C)(COc1ccc(CC3SC(=O)NC3=O)cc1)O2 (stereo unspecified)
inactive: [1] | [6] | [7] | [10] | HGF (gene 3082) | [12] | [16] | [17]
active: [2] 25.8 µM | [3] 23.2 µM | [4] 93.6 µM | [5] 19.1 µM | [8] 50 µM | [9] 66.8 µM | [11] 68.5 µM | [13] 50 µM | [14] 88.2 µM | [15] 92.9 µM

C=CCc1ccc(OC)c(OC)c1
not listed: [12]
inactive: all other assays above

OCC(CO)n1cnc(-c2ccc(F)cc2)c1-c1ccnc(Oc2ccccc2)n1
active: [1] 11.2 µM | [2] 16.6 µM | [8] 37 µM
not listed: [6]
inactive: all other assays above

Cn1cnc2c1c(=O)[nH]c(=O)n2C
not listed: [2] | [6] | [9] | [12]
inactive: all other assays above
